What follows are compounds tested against Mitogen-activated protein kinase 3 (Homo sapiens) (UniProt P27361). Conditions: at 1 µM.
Sequence of Mitogen-activated protein kinase 3 (Homo sapiens) (P27361 whole entry): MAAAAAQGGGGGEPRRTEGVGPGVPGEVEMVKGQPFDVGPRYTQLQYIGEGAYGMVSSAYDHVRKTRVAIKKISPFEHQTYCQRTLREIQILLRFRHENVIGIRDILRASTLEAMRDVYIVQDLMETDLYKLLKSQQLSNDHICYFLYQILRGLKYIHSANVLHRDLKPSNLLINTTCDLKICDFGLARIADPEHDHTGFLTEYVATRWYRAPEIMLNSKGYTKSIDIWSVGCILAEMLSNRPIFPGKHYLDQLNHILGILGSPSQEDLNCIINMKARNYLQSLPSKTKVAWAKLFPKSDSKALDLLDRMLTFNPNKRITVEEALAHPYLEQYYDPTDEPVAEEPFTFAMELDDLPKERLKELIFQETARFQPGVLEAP
With `COc1cc2ncnc(Nc3ccc(Oc4ccccc4)cc3)c2cc1OC` the residual activity was 83%.
For `Oc1c2ccccc2c2c3c(cccc13)N=N2`, the residual activity was 59%.
With `Cc1nc2cc3nc(-c4cccs4)cnc3cc2n1C` the residual activity was 114%.
For `Cn1nc2c3c(cccc31)C(=O)c1ccccc1-2`, the residual activity was 83%.
`CO[C@H]1[C@@H](OC)C[C@H](C)[C@@H](OC)C2=CC(=O)C=C(NC(=O)/C(C)=C/C=C/[C@H](OC)[C@@H](OC(N)=O)/C(C)=C/[C@@H]1C)C2=O` was tested, and the residual activity was 88%.
Work on `COc1ccc(CNc2nc(N(CCO)CCO)nc3c2ncn3C(C)C)cc1` yielded a residual activity of 91%.
Compound `O=[N+]([O-])c1ccc(-c2nc(-c3ccc(F)cc3)c(-c3ccncc3)[nH]2)cc1` has a residual activity of 85%.
With `COc1ccc(S(=O)(=O)N(CCO)c2ccccc2CN(C)C/C=C/c2ccc(Cl)cc2)cc1` the residual activity was 82%.
Compound `c1ccc(-c2n[nH]c3c2oc2ccccc23)cc1` has a residual activity of 86%.
`N#CCCc1ccc2c(c1)-c1[nH]c3ccc([N+](=O)[O-])cc3c1CC(=O)N2` showed a residual activity of 58%.
For `C[C@@H](N)[C@H]1CC[C@H](C(=O)Nc2ccncc2)CC1`, the residual activity was 113%.
`O=C(Nc1cccc(Nc2nccc(Nc3cccc(C(F)(F)F)c3)n2)c1)C1CC1` showed a residual activity of 89%.
With `O=c1c2ccccc2[nH]c(=S)n1CCN1CCC(=C(c2ccc(F)cc2)c2ccc(F)cc2)CC1` the residual activity was 88%.
In the case of `Oc1ccc(-c2nc(-c3ccc(F)cc3)c(-c3ccncc3)[nH]2)cc1`, the residual activity is reported as 123%.
Compound `O=C1NC(=O)c2cc(Nc3ccc(F)cc3)c(Nc3ccc(F)cc3)cc21` has a residual activity of 79%.
`CN(C)c1ccc(/C=C2\C(=O)Nc3ccccc32)cc1` showed a residual activity of 91%.

Reference: ChEMBL document CHEMBL2218924, “A broad activity screen in support of a chemogenomic map for kinase signalling research and drug discovery” (Biochem J, 2013)
